Source: PubChem
Sampled rows, rich in hits. Any-hit rate of the full collection: about 5.2%.
Luciferase inh – qHTS Assay for Inhibitors of Firefly Luciferase; Luciferin 4-monooxygenase (Photinus pyralis), P08659; purified firefly luciferase, luminescence, 8 min; Potency, µM (titrated, usually from 57.1 µM), for inactives: top-dose activity change, negative = inhibition, most hits filed as inhibitors; 72,000 tested, 2.2% active; AID 411, 2009; further: on the % scale 0 is the no-effect control and ±100 the full control effect; nearly all actives have a fitted effect of over 40% in size
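Compounds were tested as concentration series (qHTS) against purified P. pyralis luciferase with luciferin and 10 uM ATP in 50 mM imidazole pH 7.2, 50 mM KCl, 7 mM MgCl2, 0.01% Tween 20, 0.05% BSA. Luminescence was read after 8 min at ambient temperature.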
TSHR ag – qHTS Assay for Agonists of the Thyroid Stimulating Hormone Receptor; Thyrotropin receptor (Homo sapiens), P16473; Potency, µM (top dose mostly 57.1 µM), without a hit: at the highest dose activation, actives largely listed as activators; 73,000 tested, 0.48% active; HEK293-CNG-TSHR cells (CNG channel as cAMP sensor), membrane potential dye, cAMP; AID 926, 2007; active means well fitted activation curve with a large enough effect in the main read-out, with a control signal flat, not every such curve was filed as active; inconclusive means small, poorly fitted or top-dose-only effect, or a change in a side signal; inactive means no such curve, though single readings can be large or run the other way; % of control where 0% means no effect;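 further: the control signal comes from parental cells without the receptor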
Target sequence (P16473 whole entry, looked up): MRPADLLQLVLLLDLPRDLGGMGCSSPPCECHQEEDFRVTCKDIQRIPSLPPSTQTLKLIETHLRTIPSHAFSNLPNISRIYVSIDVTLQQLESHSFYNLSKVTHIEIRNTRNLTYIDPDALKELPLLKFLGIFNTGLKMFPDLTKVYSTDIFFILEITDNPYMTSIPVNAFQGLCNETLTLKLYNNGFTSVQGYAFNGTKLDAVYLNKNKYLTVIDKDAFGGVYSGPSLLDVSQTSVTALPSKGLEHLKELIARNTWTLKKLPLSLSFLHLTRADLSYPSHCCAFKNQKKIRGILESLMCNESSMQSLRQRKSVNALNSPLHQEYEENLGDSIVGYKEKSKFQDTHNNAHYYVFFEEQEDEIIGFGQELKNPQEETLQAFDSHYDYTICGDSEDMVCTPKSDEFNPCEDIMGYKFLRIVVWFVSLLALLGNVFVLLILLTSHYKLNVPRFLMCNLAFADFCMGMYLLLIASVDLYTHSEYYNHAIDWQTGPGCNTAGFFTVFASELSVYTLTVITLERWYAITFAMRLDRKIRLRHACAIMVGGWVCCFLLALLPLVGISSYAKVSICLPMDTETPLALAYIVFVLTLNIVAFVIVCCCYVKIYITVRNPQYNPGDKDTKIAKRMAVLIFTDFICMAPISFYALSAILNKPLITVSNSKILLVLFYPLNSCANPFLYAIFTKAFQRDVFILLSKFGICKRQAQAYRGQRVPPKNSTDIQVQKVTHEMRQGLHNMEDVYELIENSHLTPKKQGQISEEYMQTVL
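HEK 293 cells stably expressing TSHR and a modified CNG channel, with CNG-only parental cells as counterscreen, were preloaded 60 min at room temperature with membrane potential dye containing 100 uM RO 20-1724. Compound exposure was 30 min, and depolarization was read as fluorescence at 590 nm.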
Bst PK mod – Pyruvate Kinase. 51,000 tested, 1.2% active. Potency, µM. purified pyruvate kinase, luminescence ATP production; ribose 5-phosphate activator present at AC10; in the data active means potency below about 11 µM; inconclusive means mostly about 12 µM to 25 µM;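 the screen sought inhibitors and activators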;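 further: scaled between full activation by ribose 5 phosphate and full inhibition by luteolin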
HEK293 cAMP ctrl – qHTS Assay for Agonists of the Thyroid Stimulating Hormone Receptor: Activators of Intracellular cAMP Concentrations in Parental HEK 293; AID 938, 2007; Potency, µM (highest dose often 57.1 µM), for inactives: top-dose activation, actives largely listed as activators; 73,000 tested, 2.5% active; parental HEK293 CNG cAMP sensor, membrane potential fluorescence; further: % of control where 0% means no effect; nearly all actives have a fitted effect of over 55% in size
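Parental HEK 293 cells stably expressing a modified CNG channel (no TSHR) report cAMP rise as membrane depolarization. Membrane potential dye with 100 uM RO 20-1724 was loaded for 60 min at room temperature, then compound added for 30 min; fluorescence read at 590 nm.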
Numbers without * were called inactive; i = inactive; u = inconclusive; x = no result given; [ ] = another dose, or the depositor's remark. Unless noted, the call rests on the fitted dose curve; in most records, active means well fitted curve in the direction sought with a large enough effect; inconclusive means small, poorly fitted or top-dose-only effect, or another doubt; inactive means no such curve, though single readings can be large; an effect the other way counts as inactive or inconclusive. Potency means the concentration at half of the fitted maximal effect.

SMILES | Luciferase inh | TSHR ag | Bst PK mod | HEK293 cAMP ctrl
CCCCOc1ccc(-c2nc(-c3cccnc3)no2)cc1 | u | 5%[11.4 µM] | x | 6%[11.4 µM]
CCc1ccc(NC(=O)c2cc(C(C)C)on2)cc1 | 13µM* | 7% | i | 9%
O=C(O)CCc1ccc(-c2ccc(Br)cc2)o1 | -13% | u | x | 4µM*
Cc1ccc(NC(=O)CC2SC3=NCCCN3C2=O)c(C)c1 (stereo unspecified) | -1% | -3% | >57 | -4%
CN(Cc1ccco1)c1ncnc2ccc(-c3ccc4c(c3)OCO4)cc12 | 0%[2.29 µM] | u | x | 16µM*
N#Cc1nc(COc2ccc(F)cc2)oc1N1CCCC1 | -2% | u | >57 | u
CCOC(=O)c1c(-c2ccc(C)o2)csc1NC(=O)CSc1nnc(C)s1 | -4% | u | >57 | 32µM*
N#CC(C#N)=c1ccc2c(c1)NC1(CCCCC1)N=2 | 7.9µM* | u | x | -65%
COc1ccc(C(=O)N2CCN(C(=O)c3cc(OC)c(OC)c(OC)c3)CC2)cc1 | -4% | 0% | >57 | 2%
O=S(=O)(NC1CCN(Cc2ccccc2)CC1)c1cccc(S(=O)(=O)N2CCOCC2)c1 | 3% | -1% | >57 | 4%
Nc1nc(CSc2ncn(-c3ccccc3)n2)cs1 | 25µM* | x | x | 10%
CCCCNC(=O)Nc1ccnn1C1CCCCC1 | 0% | 6% | >57 | 24%
COc1ccccc1N1CCN(c2nc(C)nc3c2oc2ccccc23)CC1 | -2% | u | >57 | 25µM*
O=C(CSc1nc2ccccc2[nH]1)Nc1ccc2c(c1)OCCO2 | 25µM* | x | x | 46%
CC(C)OC(=O)CSc1nnc(-c2ccc(Cl)cc2Cl)n1N | 1% | 13% | >57 | 6%
CCN(C(=O)c1ccnc(C(C)(C)C)c1)c1ccccc1 | 2% | 16% | >57 | 21%
O=C1CN(/N=C\c2ccc([N+](=O)[O-])o2)C(=O)N1 | 3%[25.5 µM] | -7%[25.6 µM] | x | -1%[25.6 µM]
Cc1ccc2nc(/C(C#N)=N/O)[nH]c2c1 | 25µM* | -1% | x | -2%
COC(=O)[C@@H](NC(=O)N1CCN(c2cccc(C(F)(F)F)c2)CC1)C(C)C | -1% | 3% | >57 | 2%
COc1ccc2[nH]c3nc(SCc4nnc(-c5ccccc5)o4)nnc3c2c1 | -40% | 8% | >57 | 19%
NCC(=O)NC1(C(=O)O)CCCC1 | 2%[11.4 µM] | u | x | -63%[11.4 µM]
Cc1noc(C)c1CSc1nnc2n(-c3ccccc3)c(=O)c3ccccc3n12 | 7% | 7% | >57 | 11%
COc1ccc(-n2c(=O)c(C)nc3cnc(OC)nc32)cc1 | 2%[11.4 µM] | 4% | x | 10%
Cc1ccc(NC(=O)N(Cc2ccc3c(c2)OCO3)Cc2cc3cc4c(cc3[nH]c2=O)OCCO4)cc1 | 3% | 3% | >57 | -1%
COc1ccccc1Nc1nc2ccccc2[nH]1 | 13µM* | 8% | x | 1%
SMILES | Luciferase inh | TSHR ag | Bst PK mod | HEK293 cAMP ctrl
O=C(CSc1nnc(-c2ccco2)o1)c1ccc(F)c(F)c1 | -1% | 5% | >57 | 12%
CN(C)c1nc(-c2cccnc2)nc2ccccc12 | -2%[2.29 µM] | u | x | u
COCCn1nnnc1C(c1ccccc1OC)N1CCN(c2ccccc2F)CC1 (stereo unspecified) | -2% | u | >57 | 7.9µM*
COCCN(CCOC)c1nc(C)nc2c1nc(-c1ccccc1)n2CCCN1CCCCC1C (stereo unspecified) | x | x | x | 27%
Cc1ccc(NC(=O)c2cc(C)on2)cc1 | 16µM* | -6% | x | -4%
CCOC(=O)c1sc(NC(=O)CSc2nncs2)c(C(=O)OCC)c1C | -36% | u | >57 | 25µM*
COc1ccccc1Nc1nc(N)nc(-c2cc3ccccc3o2)n1 | -23% | 17% | x | 7%
CC1CCN(C(=O)CSc2nnc(-c3ccco3)o2)CC1 | -6% | 0% | x | 10%
Cc1nnc(SCC(=O)Nc2ccc3c(c2)COC3=O)n1-c1ccccc1 | -2% | -4% | x | -3%
CCCn1c(SCc2ccccc2)nc2c1c(=O)[nH]c(=O)n2C | 3% | 14% | >57 | 3%
CCCC1C(c2ccco2)NC(c2ccco2)CC1(C)O (stereo unspecified) | 13µM* | 14% | u | -12%
CS(=O)(=O)Nc1cccc(-c2nc(NCc3ccccc3)c3ccccc3n2)c1 | 2%[2.29 µM] | u | x | 25µM*
COC(=O)C1=C(C)OC(N)=C(C#N)C1c1ccc(OC)c(OC)c1OC (stereo unspecified) | 2%[25.5 µM] | x | >26 | x
COC(=O)[C@@]1(Cc2ccccc2)[C@H]2c3cc(C(=O)N(C)C)n(Cc4ccccc4)c3C[C@H]2CN1C(=O)c1ccccc1 | x | u | x | 2.5µM*
CC(=O)Oc1c(S(=O)(=O)c2ccccc2)c(C)nn1C(C)(C)C | 0% | 6% | >57 | 21%
Cc1ccc(-c2csc(=S)n2CC(=O)OCC(=O)NCc2ccco2)cc1 | -1% | u | >57 | 32µM*
Cc1cc(C)nc(N2CCN(c3nc(C)nc4c3oc3ccccc34)CC2)n1 | 3% | 14% | >57 | 5%
O=C(CC1Nc2ccccc2NC1=O)c1ccccc1 (stereo unspecified) | 13µM* | -20% | x | -1%
COc1ccc(-n2nnnc2SCC(=O)NCCc2ccc(OC)c(OC)c2)cc1 | 2% | 7% | >57 | 8%
CCCCc1ccc(-c2nc(-c3ccncc3)no2)cc1 | -14% | 18%[11.4 µM] | x | 0%[11.4 µM]
O=C(Nc1ccccc1)N1CCCC2(CCN(C(=O)c3cc(C(F)(F)F)cc(C(F)(F)F)c3)CC2)C1 | -3%[11.4 µM] | 25µM* | x | 30%
CCOC(=O)CCN(Cc1cccs1)S(=O)(=O)c1ccc(F)cc1 | 2% | u | >57 | 13µM*
COc1ccc(CN(C)CC(=O)c2c(N)n(Cc3ccccc3)c(=O)n(C)c2=O)c(OC)c1 | -1% | u | >57 | u
CN(C(=O)c1ccccn1)c1nnc(-c2cnccn2)s1 | -15% | -3% | x | -1%
Cc1cc(NC(=O)c2ccccc2)ncc1NC(=O)c1ccco1 | 25µM* | -3% | i | -5%
SMILES | Luciferase inh | TSHR ag | Bst PK mod | HEK293 cAMP ctrl
O=C(Nc1ncc(Cc2ccccc2)s1)C1CCCO1 (stereo unspecified) | 10µM* | -14% | x | 8%
Cc1cc(C)nc(NC(=O)CSc2nn(C)c(=S)s2)n1 | -4% | 0% | >57 | 2%
COc1ccc(NC(=O)N2CCC3(CC2)CCN(C(=O)c2ccncc2)CC3)cc1 | 0%[11.4 µM] | -1% | x | 8%
Cc1cc(C)c2c(-n3cccc3)c(C(=O)O)sc2n1 | 1% | u | >57 | u
N#CC1=C(N)OC2=C(CCC/C2=C/c2ccoc2)C1c1ccoc1 (stereo unspecified) | -2% | 25µM* | >57 | 10%
CN(Cc1ccco1)c1ncncc1-c1ccc2c(c1)OCO2 | 3%[2.29 µM] | 25µM* | x | 18%
O=C(Oc1ccccc1)N1CCC2(CC1)CCN(c1ccncc1)CC2 | 1%[11.4 µM] | u | x | 7.9µM*
S=C(Nc1ccccn1)c1ccccn1 | 20µM* | -4% | x | 13%
Cc1cccc(Cc2c(C)nc3nc(SCC(=O)NCc4ccco4)nn3c2C)c1 | -3% | u | >57 | 10µM*
